# The full list was thinned out, with hits kept by preference.
# aSyn yeast rescue – qHTS of alpha-syn Inhibitors: NCGC Sytravon Library Screen | 94,000 compounds, 0.02% hits | Potency, µM (series often up to 46.1 µM), actives largely listed as activators | S. cerevisiae alpha-synuclein toxicity rescue, BacTiter-Glo growth, 24 h; active = well fitted activation curve with a large enough effect; also: 0% is about no effect
#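 Growth restoration measured by BacTiter-Glo luminescence after 24 hr at 30 deg C; alpha-synuclein yeast, raffinose-pregrown to mid-log, were added at OD600=0.02 in galactose medium onto pinned compounds.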
# The depositor's hits bear a star; i = inactive. Potency is read from the fitted curve at half-maximal effect.
SMILES,aSyn yeast rescue
CCCN(CCC)CCCNC(=O)c1cc2c(=O)oc3ccc(C)cc3c2s1,13µM*
Cc1cccc(NC(=O)c2ccc(N(Cc3ccccc3)S(C)(=O)=O)cc2)c1,i
COc1ccc(NC(=O)CSC2=Nc3ccccc3C3=NC(CC(=O)NCCc4ccccc4)C(=O)N23)cc1 (configuration not stated),i
Cc1ccc(Cl)cc1NC(=O)CCCn1c(=O)c2cccn2c2ccccc21,i
Cc1ccc(CNC(=O)CSCc2nc(-c3ccc(Cl)cc3)oc2C)cc1,i

# High-throughput results deposited in PubChem BioAssay by National Center for Advancing Translational Sciences (NCATS).
